Experimental data taken from PubChem BioAssay (Tox21).
Inconclusive results are not listed. Activity calls are given as the source filed them. The call rests on the fitted dose curve; in most records, active means well fitted cell-killing curve with a large enough effect in the repeat runs; inconclusive means weak or mixed curves, or effect the other way; inactive means flat fitted curve, though single readings scatter.

assay: cAMP Responsive Elements (CRE) small molecule antagonists, cell-based qHTS assay: qHTS cell viability counter screen (AID 2060913); settings: CRE-bla HEK293T viability, CellTiter-Glo luminescence, 5 h; series mostly up to 92.4 µM; viability change, negative = cytotoxic: at the top concentration; further: nearly all actives have a fitted effect of over 40% in size
In short: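 Cytotoxicity read in the same wells as the CRE-bla HEK293T antagonist assay: after 3 h compound with 0.25 uM NKH477 final and 2 h beta-lactamase substrate, CellTiter-Glo luminescence measured.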
On the % scale 0 is the no-effect control and ±100 the full control effect; potency means the concentration at half of the fitted maximal effect.

| SMILES | viability change, negative = cytotoxic | Potency |
| --- | --- | --- |
| CCCC(C)C(O)CC (stereo not given) | 3.29% (inactive) | – |
| Nc1ccc(F)c([N+](=O)[O-])c1 | 16% (inactive) | – |
| O=C(O)CC(=O)C(=O)O | -11.9% (inactive) | – |
| CCCCCOC(=O)CCC | 0.151% (inactive) | – |
| NC(=O)c1ccc(N)cc1 | 1.75% (inactive) | – |
| CNCCC(Oc1ccccc1OC)c1ccccc1 (stereo not given) | 8.51% [at 42.5 µM] (inactive) | – |
| CCCCCCC | -0.372% (inactive) | – |
| C=CCNC(N)=S | – | inactive |
| c1ccc(C[n+]2cccc3ccccc32)cc1 | -1.23% (inactive) | – |
| COC(=O)/C=C\C(=O)OC | – | inactive |
| O=C(CO)[C@@H](O)[C@H](O)[C@H](O)CO | 3.52% (inactive) | – |
| O=C(Nc1ccc([N+](=O)[O-])cc1)Nc1ccc([N+](=O)[O-])cc1 | 8.01% [at 42.5 µM] (inactive) | – |
| CN1CCN(c2cc3c(cc2F)c(=O)c(C(=O)O)cn3-c2ccc(F)cc2)CC1 | 6.55% [at 42.5 µM] (inactive) | – |
| CCOCCOCCOCCO | – | inactive |
| NC(N)=NC(N)=NCCc1ccccc1 | – | inactive |
| CCCc1cc(=O)[nH]c(=S)[nH]1 | – | inactive |
| COc1ccccc1O | – | inactive |
| Cc1nc2n(c(=O)c1CCN1CCC(c3noc4cc(F)ccc34)CC1)CCC[C@H]2O | 2.27% [at 18.9 µM] (inactive) | – |
| NCCCN1CCOCC1 | 0.401% (inactive) | – |
| CC(C)C(=O)Nc1ccc([N+](=O)[O-])c(C(F)(F)F)c1 | – | inactive |

| SMILES | viability change, negative = cytotoxic | Potency |
| --- | --- | --- |
| COc1cccc(N)c1 | -4.13% (inactive) | – |
| O=[N+]([O-])c1cc(N(CCO)CCO)ccc1NCCO | – | inactive |
| COC(=O)c1ccc(C)cc1 | – | inactive |
| CC(C=O)Cc1ccc(C(C)C)cc1 (stereo not given) | 5.22% (inactive) | – |
| c1ccc2sc(SSc3nc4ccccc4s3)nc2c1 | 2.3% [at 18.9 µM] (inactive) | – |
| CCCCCCCCCCCCCCCCCC[N+](C)(C)C | – | 54.6 µM (active) |
| CC12CCC(CC1=O)C2(C)C (stereo not given) | 10.7% (inactive) | – |
| CCCN(CCC)C(=O)C(CCC(=O)O)NC(=O)c1ccccc1 (stereo not given) | 0.571% [at 42.5 µM] (inactive) | – |
| COC(=O)[C@H]1[C@H]2C[C@@H]3c4[nH]c5cc(OC)ccc5c4CCN3C[C@H]2C[C@@H](OC(=O)c2cc(OC)c(OC)c(OC)c2)[C@@H]1OC | – | inactive |
| CC1(C)O[C@@H]2C[C@H]3[C@@H]4C[C@H](F)C5=CC(=O)C=C[C@]5(C)[C@@]4(F)[C@@H](O)C[C@]3(C)[C@]2(C(=O)CO)O1 | – | inactive |
| C=CCN1C[C@H](C(=O)N(CCCN(C)C)C(=O)NCC)C[C@@H]2c3cccc4[nH]cc(c34)C[C@H]21 | -0.554% [at 42.5 µM] (inactive) | – |
| CCN1CCN(C(=O)N[C@@H](C(=O)N[C@@H]2C(=O)N3[C@@H]2SC(C)(C)[C@H]3C(=O)O)c2ccccc2)C(=O)C1=O | 1.07% [at 42.5 µM] (inactive) | – |
| CN(C)/N=N/c1nc[nH]c1C(N)=O | – | inactive |
| COC(=O)/C=C/c1ccccc1 | – | inactive |
| c1cc2ccc3ccc4ccc5cccc6c(c1)c2c3c4c56 | 18.5% [at 3.27 µM] (inactive) | – |
| Nc1ccc2cc(S(=O)(=O)O)ccc2c1 | -1.7% (inactive) | – |
| COc1cnc(NS(=O)(=O)c2ccc(N)cc2)nc1 | 4.87% [at 42.5 µM] (inactive) | – |
| C[C@H]1[C@@H](c2ccccc2)NC(=O)N1C | -2.74% (inactive) | – |
| CC(C)c1ccc2oc3nc(N)c(C(=O)O)cc3c(=O)c2c1 | -3.79% [at 42.5 µM] (inactive) | – |
| CC(CN)CCCN (stereo not given) | -15.5% (inactive) | – |

assay: cAMP Responsive Elements (CRE) small molecule agonists, cell-based qHTS assay: qHTS cell viability counter screen (AID 2060914); settings: CRE-bla HEK293T viability, CellTiter-Glo luminescence, 5 h; series mostly up to 92.4 µM; activity change, negative = cytotoxicity: at the top concentration;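 further: viability read after 3 h of compound exposure; nearly all actives have a fitted effect of over 50% in size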
In short: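 HEK 293T CRE-bla; DMEM + 10% dialyzed FBS, 25 mM HEPES; 18 h pre-incubation; compound 3 h, 37 °C/5% CO2; CellTiter-Glo added after reporter read; luminescence after 30 min RT.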

| SMILES | activity change, negative = cytotoxicity | Potency |
| --- | --- | --- |
| CCCC(C)C(O)CC (stereo not given) | 13.6% (inactive) | – |
| Nc1ccc(F)c([N+](=O)[O-])c1 | 1.89% (inactive) | – |
| O=C(O)CC(=O)C(=O)O | -11.1% (inactive) | – |
| CCCCCOC(=O)CCC | -1.86% (inactive) | – |
| NC(=O)c1ccc(N)cc1 | -4.03% (inactive) | – |
| CNCCC(Oc1ccccc1OC)c1ccccc1 (stereo not given) | -6.43% [at 42.5 µM] (inactive) | – |
| CCCCCCC | -6.11% (inactive) | – |
| C=CCNC(N)=S | – | inactive |
| c1ccc(C[n+]2cccc3ccccc32)cc1 | -11.6% (inactive) | – |
| COC(=O)/C=C\C(=O)OC | – | inactive |
| O=C(CO)[C@@H](O)[C@H](O)[C@H](O)CO | 0.968% (inactive) | – |
| O=C(Nc1ccc([N+](=O)[O-])cc1)Nc1ccc([N+](=O)[O-])cc1 | 4.2% [at 42.5 µM] (inactive) | – |
| CN1CCN(c2cc3c(cc2F)c(=O)c(C(=O)O)cn3-c2ccc(F)cc2)CC1 | 2.12% [at 42.5 µM] (inactive) | – |
| CCOCCOCCOCCO | – | inactive |
| NC(N)=NC(N)=NCCc1ccccc1 | – | inactive |
| CCCc1cc(=O)[nH]c(=S)[nH]1 | – | inactive |
| COc1ccccc1O | – | inactive |
| Cc1nc2n(c(=O)c1CCN1CCC(c3noc4cc(F)ccc34)CC1)CCC[C@H]2O | 4.41% [at 18.9 µM] (inactive) | – |
| NCCCN1CCOCC1 | 10.5% (inactive) | – |
| CC(C)C(=O)Nc1ccc([N+](=O)[O-])c(C(F)(F)F)c1 | – | inactive |

| SMILES | activity change, negative = cytotoxicity | Potency |
| --- | --- | --- |
| COc1cccc(N)c1 | -11.8% (inactive) | – |
| O=[N+]([O-])c1cc(N(CCO)CCO)ccc1NCCO | – | inactive |
| COC(=O)c1ccc(C)cc1 | – | inactive |
| CC(C=O)Cc1ccc(C(C)C)cc1 (stereo not given) | 8.09% (inactive) | – |
| c1ccc2sc(SSc3nc4ccccc4s3)nc2c1 | -2.25% [at 18.9 µM] (inactive) | – |
| CCCCCCCCCCCCCCCCCC[N+](C)(C)C | – | 61.3 µM (active) |
| CC12CCC(CC1=O)C2(C)C (stereo not given) | -18.2% (inactive) | – |
| CCCN(CCC)C(=O)C(CCC(=O)O)NC(=O)c1ccccc1 (stereo not given) | 1.7% [at 42.5 µM] (inactive) | – |
| COC(=O)[C@H]1[C@H]2C[C@@H]3c4[nH]c5cc(OC)ccc5c4CCN3C[C@H]2C[C@@H](OC(=O)c2cc(OC)c(OC)c(OC)c2)[C@@H]1OC | – | inactive |
| CC1(C)O[C@@H]2C[C@H]3[C@@H]4C[C@H](F)C5=CC(=O)C=C[C@]5(C)[C@@]4(F)[C@@H](O)C[C@]3(C)[C@]2(C(=O)CO)O1 | – | inactive |
| C=CCN1C[C@H](C(=O)N(CCCN(C)C)C(=O)NCC)C[C@@H]2c3cccc4[nH]cc(c34)C[C@H]21 | -8.76% [at 42.5 µM] (inactive) | – |
| CCN1CCN(C(=O)N[C@@H](C(=O)N[C@@H]2C(=O)N3[C@@H]2SC(C)(C)[C@H]3C(=O)O)c2ccccc2)C(=O)C1=O | 2.27% [at 42.5 µM] (inactive) | – |
| CN(C)/N=N/c1nc[nH]c1C(N)=O | – | inactive |
| COC(=O)/C=C/c1ccccc1 | – | inactive |
| c1cc2ccc3ccc4ccc5cccc6c(c1)c2c3c4c56 | -0.0627% [at 3.27 µM] (inactive) | – |
| Nc1ccc2cc(S(=O)(=O)O)ccc2c1 | 1.3% (inactive) | – |
| COc1cnc(NS(=O)(=O)c2ccc(N)cc2)nc1 | 6.02% [at 42.5 µM] (inactive) | – |
| C[C@H]1[C@@H](c2ccccc2)NC(=O)N1C | 2.76% (inactive) | – |
| CC(C)c1ccc2oc3nc(N)c(C(=O)O)cc3c(=O)c2c1 | -8.57% [at 42.5 µM] (inactive) | – |
| CC(CN)CCCN (stereo not given) | -17.7% (inactive) | – |
